Shown are actives, neighbours in structure and some others; about 4.7% of the full set was active somewhere.
SARS 3CLpro inh = SARS-CoV 3CLpro protease inhibitors, primary screen, biochemical, quenched FRET; AID 1706, 2009; 290,000 compounds, 0.14% hits; Replicase polyprotein 1ab (Severe acute respiratory syndrome coronavirus), P0C6X7; inhibition, % at 6 µM; recombinant SARS-CoV 3CLpro, quenched FRET peptide cleavage; in the data active = inhibition above about 12%
DUSP3 inh = VHR1 phosphatase inhibitors, primary screen, biochemical, absorbance, uHTS | Dual specificity protein phosphatase 3 (Homo sapiens), P51452 | recombinant VHR phosphatase, pNPP absorbance | inhibition, % at 13.3 µM | 290,000 compounds, 0.52% hits; in the data active = inhibition above about 50%
Target sequence (P51452 whole entry, looked up): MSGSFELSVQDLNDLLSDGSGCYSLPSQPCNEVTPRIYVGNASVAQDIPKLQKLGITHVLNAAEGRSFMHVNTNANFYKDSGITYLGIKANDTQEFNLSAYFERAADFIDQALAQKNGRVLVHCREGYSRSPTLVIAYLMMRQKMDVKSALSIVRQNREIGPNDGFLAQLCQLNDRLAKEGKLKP
GDH-TPI counter = GDH-TPI coupling enzyme inhibitors, primary screen, artefact control for M. tuberculosis FBA inhibitor project, biochemical, absorbance, full deck; GDH-TPI coupled enzyme counterscreen, NADH absorbance; inhibition, % at 4.8 µM; 360,000 compounds, 1.2% hits
CCHFV vOTU inh = CCHFV vOTU protease inhibitors, primary screen, biochemical, Pep-AMC substrate, fluorescence. inhibition, % at 11.5 µM. Crimean-Congo hemorrhagic fever virus L polyprotein viral ovarian tumor (vOTU) protease …. 370,000 compounds, 0.55% hits
RecA intein inh = Mtb RecA intein splicing inhibitors, primary screen, biochemical, fluorescence, HTS; Protein RecA (Mycobacterium tuberculosis (strain ATCC 25618 / H37Rv)), P9WHJ3; cell-free RecA intein splicing; inhibition, % (concentration not given with the values); 290,000 compounds, 0.75% hits; in the data active = inhibition above about 30%
FBA Mtb inh = Mtb FBA enzyme inhibitors, primary screen, biochemical, fluorescence, strain H37Rv. Fructose-bisphosphate aldolase (Mycobacterium tuberculosis (strain ATCC 25618 / H37Rv)), …. purified M. tuberculosis FBA, fluorescence read-out. inhibition, % at 1 µM. 360,000 compounds, 2.3% hits; in the data active = inhibition above about 27%
Target sequence (P9WQA3 whole entry, looked up): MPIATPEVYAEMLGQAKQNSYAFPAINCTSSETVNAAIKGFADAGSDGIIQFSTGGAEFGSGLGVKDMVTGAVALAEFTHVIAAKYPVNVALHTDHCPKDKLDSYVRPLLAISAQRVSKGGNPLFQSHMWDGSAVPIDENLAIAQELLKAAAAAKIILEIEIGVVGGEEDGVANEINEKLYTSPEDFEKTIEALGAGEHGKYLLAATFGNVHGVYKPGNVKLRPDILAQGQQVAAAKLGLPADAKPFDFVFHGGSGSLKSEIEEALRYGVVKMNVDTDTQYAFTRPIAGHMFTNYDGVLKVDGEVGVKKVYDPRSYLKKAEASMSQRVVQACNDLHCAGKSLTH
Of the large screens only hits and unclear results are named; the others gave an inactive call. Rule as the data show it, unless noted: active = inhibition above about 30%; inactive = the rest.

CCCCCOC(=O)Cc1c(O)c2ccccc2[nH]c1=O	none
COC(=O)N/N=C/c1cc(N=Nc2ccccc2)ccc1O	GDH-TPI counter 38
COc1ccc(C(=O)N/C(=C\c2ccc([N+](=O)[O-])cc2)C(=O)NC(CCSC)C(=O)O)cc1 (stereo unspecified)	GDH-TPI counter 33.5
CCN(/N=C/c1cccs1)c1cc(=O)n(C)c(=O)[nH]1	GDH-TPI counter 43
COc1ccc(S(=O)(=O)Oc2ccccc2C(=S)N2CCOCC2)cc1	none (no result: RecA intein inh)
CCOc1ccc(C(=O)Nc2cccc3nsnc23)cc1[N+](=O)[O-]	DUSP3 inh 56
O=C(Oc1ccc(-n2cnnn2)cc1)c1ccco1	RecA intein inh 38
CC(C)c1ccc(NC(=O)CN2CCN(c3ccccn3)CC2)cc1	none
CCCC[C@H]1C2CC(OC(=O)NCc3ccc(Cl)cc3)C(C2)[C@H]2CCCCN21 (stereo partly specified)	none (no result: SARS 3CLpro inh, DUSP3 inh, GDH-TPI counter, RecA intein inh, FBA Mtb inh)
Cc1ccccc1OCC(=O)OCC(=O)Nc1ccc(S(N)(=O)=O)cc1	none
N=c1c(C(=O)NCC2CCCO2)cc2c(=O)n3ccccc3nc2n1C1CCCCC1 (stereo unspecified)	FBA Mtb inh active
O=C(OCC(=O)N1CCCCCC1)c1cccc(Cl)c1	none (no result: SARS 3CLpro inh, DUSP3 inh, RecA intein inh)
COc1ccc2cc(C(=O)C3CCCN(C(=O)c4cc(=O)n(C)c(=O)n4C)C3)ccc2c1 (stereo unspecified)	FBA Mtb inh 125
CC(C)Oc1ccc(/C(O)=C2/C(=O)C(=O)N(CCN3CCNCC3)C2c2cccc([N+](=O)[O-])c2)cc1 (stereo unspecified)	none (no result: RecA intein inh)
O=c1c2c(nc3c(-c4cccc5ccccc45)c[nH]n13)CCC2	FBA Mtb inh 129
O=C(CCN1C(=O)[C@@H]2Cc3ccccc3CN2C1=O)NCc1ccccc1Cl	none
O=C1NCCCC2c3c(cc(Br)c(O)c3Br)OC12N1CCOCC1 (stereo unspecified)	none
Cc1cc(C(=O)N/N=C/c2c(C)[nH]c3ccccc23)n[nH]1	GDH-TPI counter 56
C=CCOc1cccc(/C=C\c2nc(O)c([N+](=O)[O-])c(=O)[nH]2)c1	none
CCC(NC(=O)Cc1c(C)c2ccc(OC)c(C)c2oc1=O)C(=O)NC(Cc1ccc(Cl)cc1)C(=O)O (stereo unspecified)	FBA Mtb inh 143
COc1ccc(OC)c(C(=O)c2c(C)oc3cc([N+](=O)[O-])c(O)c([N+](=O)[O-])c23)c1	GDH-TPI counter 36
Cc1cccc(NC(=O)C2CCCN2S(=O)(=O)c2cccnc2)c1C (stereo unspecified)	none (no result: SARS 3CLpro inh, DUSP3 inh, GDH-TPI counter, RecA intein inh, FBA Mtb inh)
COC(C(=O)N/N=C(\C)c1ccc(O)cc1)c1ccccc1 (stereo unspecified)	none (no result: RecA intein inh)
O=C(NNC1=Nc2ccccc2SC1)c1ccc(Cl)cc1	GDH-TPI counter 37.9
N#Cc1c(-c2ccccc2)nc(SCC(=O)N(c2ccccc2)c2ccccc2)[nH]c1=O	none
O=C(N/N=C/c1ccc([N+](=O)[O-])cc1)c1[nH]ncc1Br	FBA Mtb inh active
Nc1nc(Cl)nc2c1ncn2[C@@H]1O[C@H](CO)[C@@H](O)[C@@H]1F	none (no result: SARS 3CLpro inh, DUSP3 inh, GDH-TPI counter, RecA intein inh, FBA Mtb inh)
C[C@@H]1CN([C@H](C)CO)C(=O)CCCn2nncc2CO[C@H]1CN(C)Cc1cccc(O)c1	none (no result: SARS 3CLpro inh, DUSP3 inh, RecA intein inh)
Fc1cc2nc(-c3ccncc3)[nH]c2cc1F	FBA Mtb inh 127.2
COC(=O)[C@]12C[C@H](CC(=O)NCCc3ccccc3OC)C(=O)N(Cc3ccco3)C1=C[C@H](C1CCCC1)O[C@@H]2C	none (no result: SARS 3CLpro inh, DUSP3 inh, GDH-TPI counter, RecA intein inh, FBA Mtb inh)
COc1cccc(-c2nnc(Nc3nc4c(F)cccc4s3)o2)c1	GDH-TPI counter 59.3, FBA Mtb inh 133.7
COc1ccc(CNC(=O)Nc2ccc3c(c2)c(=O)n(C)n3Cc2cccc(C(F)(F)F)c2)cc1	FBA Mtb inh 127.7 (no result: SARS 3CLpro inh, DUSP3 inh, RecA intein inh)
CCOc1ccc(-c2cc(NC(=O)c3c(F)cccc3F)c(C(=O)O)s2)cc1	GDH-TPI counter 31.7
CN(C)c1ccc(/C=N/NC(=S)NCc2ccccc2)cc1	GDH-TPI counter 32
Cc1ccccc1N1C(=O)c2cccc3cccc(c23)C1=O	GDH-TPI counter 35
NC(=O)c1nc(C2CCCCC2)nc2c1[nH]c(=O)n2-c1ccc(F)cc1	none
O=C(Nc1ccc(-c2nc3cccnc3s2)cc1)C1CCCO1 (stereo unspecified)	GDH-TPI counter 33, FBA Mtb inh active
COC(=O)c1ccc2c(C)c(C3(O)CCCCC3)[nH]c2c1	FBA Mtb inh active (no result: SARS 3CLpro inh, DUSP3 inh, RecA intein inh)
COc1ccc2cc(C(=O)NCCc3ccccc3)[nH]c2c1	none
CCOC(=O)c1ccc2nc(NC(=O)c3ccco3)sc2c1	GDH-TPI counter 36.5
O=C(NCc1ccco1)Nc1c(Cl)cc(Cl)cc1Cl	none (no result: SARS 3CLpro inh, DUSP3 inh, GDH-TPI counter, RecA intein inh, FBA Mtb inh)
O=[N+]([O-])c1cc(Cl)cc(/C=N/Nc2nc3ccccc3s2)c1O	none
COc1ccc(C2=Nn3c(nnc3-c3cccnc3)SC2)cc1	none (no result: RecA intein inh)
Cc1ccc(/C=N/NC(=O)C(C)NC(=O)c2ccccc2)cc1 (stereo unspecified)	none
CC1(c2nnnn2Cc2ccccc2)CSCC(=O)N1Cc1cccs1 (stereo unspecified)	none (no result: SARS 3CLpro inh, DUSP3 inh, GDH-TPI counter, RecA intein inh, FBA Mtb inh)
CCC(=O)NC(=S)Nc1ccc(-c2nc3ccc(C)cc3s2)cc1	none
Cc1ccc(-c2c(C(=O)NCC(C)C)oc(=O)c3ccccc23)cc1	none (no result: SARS 3CLpro inh, DUSP3 inh, GDH-TPI counter, RecA intein inh, FBA Mtb inh)
Cc1cc(OCCN2CCC(Cc3ccccc3)CC2)ccc1[N+](=O)[O-]	none
CSc1nc2ccc3nc(NC(=O)c4ccc(Cl)s4)sc3c2s1	DUSP3 inh 53 (no result: CCHFV vOTU inh)
COc1ccc(/C=C2\SC(=S)N(CCC(=O)N3CCCCC3CCO)C2=O)cc1 (stereo unspecified)	none
CCCNC(=O)C1(C)CCCN(Cc2ccc(C)cc2)C1 (stereo unspecified)	none (no result: SARS 3CLpro inh, DUSP3 inh, RecA intein inh)
CCNC(=O)N1C[C@H]2CON(C)[C@H]2C[C@H]1c1ccc(N2CCCCC2)cc1	none (no result: SARS 3CLpro inh, DUSP3 inh, GDH-TPI counter, RecA intein inh, FBA Mtb inh)
COc1ccc(OC)c(S(=O)(=O)NC2CC(=O)N(c3cccc(F)c3)C2)c1 (stereo unspecified)	none (no result: SARS 3CLpro inh, DUSP3 inh)
O=C(O)CC1S/C(=N/N=C/C=C/c2ccccc2)NC1=O (stereo unspecified)	GDH-TPI counter 50.4
Cc1cc(C(=O)N/N=C/c2ccc(O)c([N+](=O)[O-])c2)n[nH]1	GDH-TPI counter 43
COc1ccccc1N1C(=O)CC(Sc2ccccc2N)C1=O (stereo unspecified)	none
Cc1ccc(/C=N/NC(=O)C(O)c2ccccc2)o1 (stereo unspecified)	GDH-TPI counter 31
O=C(O)c1cccc(N2C(=O)c3ccc4c5c(ccc(c35)C2=O)C(=O)N(c2cccc(C(=O)O)c2)C4=O)c1	GDH-TPI counter 38.3
CCOc1ccc(-n2c(SCC(=O)NN=Cc3ccc(C(=O)O)cc3)nnc2-c2cccnc2)cc1	none (no result: SARS 3CLpro inh, DUSP3 inh, GDH-TPI counter, RecA intein inh, FBA Mtb inh)
